From PubChem
Nrf2 activator – qHTS of Nrf2 Activators; AID 624171, 2012; actives 0.31% (n = 410,000); AREc32 ARE-luciferase reporter (MCF7-derived line), luminescence, 24 h; Potency, µM (series often up to 46.1 µM), hits mostly activators; note: nearly all actives have a fitted effect of over 65% in size
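For detection, Steady-Glo was added and plates sat 30 min at RT; before that, AREc32_Fluc cells grown overnight in OPTI-MEM/5% FBS had been treated with 23 nL compound for 24 hr at 37 deg C.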
A549 viability – Nrf2 qHTS screen for inhibitors: counterscreen for cytotoxicity; A549 ARE-Fluc cells, CellTiter-Fluor viability, 18-24 h; Potency, µM (doses to about 46 µM), most hits filed as inhibitors; actives 0.16% (n = 390,000); AID 504648, 2011
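Cytotoxicity counterscreen: CellTiter-Fluor fluorescence was measured in A549 ARE_Fluc cells after 18-24 h of compound exposure in a concentration series. The subsequent BugLite luminescent read reports ARE-luciferase activity.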
ELG1 DNA repair – qHTS screen for small molecules that inhibit ELG1-dependent DNA repair in human embryonic kidney (HEK293T) cells expressing luciferase-tagged ELG1. Potency, µM (highest dose often 46.1 µM), actives largely listed as inhibitors. AID 504467, 2011. actives 2.3% (n = 330,000). HEK293T ELG1-luciferase reporter, luminescence, 16 h; DNA damage induced by 5-fluorouridine; note: nearly all actives have a fitted effect of over 55% in size
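5-Fluorouridine DNA damage + compound/DMSO, 2,000 cells/well, 16 h, 37 °C/5% CO2. ONE-Glo, 30 min RT, luminescence. Readout = decrease in reporter signal.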
Nrf2 block – Nrf2 qHTS screen for inhibitors. A549 ARE-Fluc reporter, luciferase luminescence, 18-24 h. Potency, µM (top dose mostly 46 µM), actives largely listed as inhibitors. actives 2.1% (n = 360,000); note: nearly all actives have a fitted effect of over 60% in size
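Reporter: ARE-Fluc in A549. Exposure: 18-24 h, 37 °C, 5% CO2, 5% FBS OPTI-MEM. Readouts: fluorescent cytotoxicity (CellTiter-Fluor), then luminescent Nrf2 signal after BugLite.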
Hits are given with their value; [ ] = another dose, or the depositor's remark. Most compounds without a hit are left out; they make up all but 3.7% or so of the library. Calls come from the whole dose curve; as a rule, active = well fitted curve in the direction sought with a large enough effect; inconclusive = small, poorly fitted or top-dose-only effect, or another doubt; inactive = no such curve, though single readings can be large; an effect the other way counts as inactive or inconclusive.

How did CCOC(=O)c1ccc(NC(=O)c2c(C)[nH]c(C(=O)OCC)c2C)cc1 do in these assays?
Nrf2 activator: inactive; A549 viability: inactive; ELG1 DNA repair: inactive; Nrf2 block: inactive

What do the screens show for `COc1ccccc1N1CCN(C(=O)c2sc3nc(C)nc(N4CCN(c5ccccn5)CC4)c3c2C)CC1`?
Nrf2 activator: inactive; A549 viability: inactive; ELG1 DNA repair: inconclusive; Nrf2 block: 15µM

How did CC(=O)Nc1ccc(NC(=O)C2CCCN(C(=O)c3ccc(Cl)cc3)C2)cc1 (stereo not given) do in these assays?
Nrf2 activator: inactive; A549 viability: inactive; ELG1 DNA repair: inactive; Nrf2 block: inactive

Results for CCC(C)(C)C1CCc2c(sc(N)c2C(N)=O)C1 (stereo not given) ?
Nrf2 activator: inactive; A549 viability: inactive; ELG1 DNA repair: inactive; Nrf2 block: 18.4µM

How did CCOC(=O)c1c(NC(=O)c2nc(SC)ncc2Cl)sc(C)c1C do in these assays?
Nrf2 activator: inactive; A549 viability: inactive; Nrf2 block: inactive

Results for Cc1ccc(NC(=O)COc2ccccc2C(=O)Nc2ccccc2)cc1Cl ?
Nrf2 activator: inactive; A549 viability: inactive; ELG1 DNA repair: 16.4µM; Nrf2 block: inactive

What do the screens show for `COc1ccc(/C=C2\CCCc3c2nc2ccccc2c3C(=O)OCC(=O)c2c(N)n(C)c(=O)n(C)c2=O)cc1`?
ELG1 DNA repair: 3.26µM

How did Cn1c(N)c(C(=O)CCl)c(=O)n(Cc2ccccc2)c1=O do in these assays?
Nrf2 activator: inactive; A549 viability: inactive; ELG1 DNA repair: 20.6µM; Nrf2 block: inactive

What do the screens show for `COC(=O)c1c(-c2ccc(N(C)C)cc2)oc2c1C(OC)CCC2` (stereo not given)?
Nrf2 activator: inactive

Results for CCOc1ccccc1NC(=O)Cn1cnc2onc(-c3ccc(F)cc3)c2c1=O ?
Nrf2 activator: inactive; A549 viability: inactive; Nrf2 block: inconclusive

Results for COC(=O)[C@]12CCCCC=C1N(Cc1cccc3ccccc13)C(=O)[C@H](CC(=O)NCc1cccs1)C2 ?
Nrf2 activator: inactive

Results for COC(=O)C1=C(C)NC(C)=C(C(=O)OCC(C)C)C1c1ccccc1[N+](=O)[O-] (stereo not given) ?
Nrf2 activator: inactive; A549 viability: inactive; Nrf2 block: 16µM

How did CC(C)c1ccc(S(=O)(=O)Nc2ccc3c(c2)OCO3)cc1 do in these assays?
Nrf2 activator: inactive; A549 viability: inactive; ELG1 DNA repair: inconclusive; Nrf2 block: inconclusive

What do the screens show for `N=c1c(-c2nc3ccccc3[nH]2)cc(C(=O)c2ccco2)nn1-c1ccccc1`?
Nrf2 activator: inactive; A549 viability: inconclusive; ELG1 DNA repair: 16µM; Nrf2 block: inactive

How did CCOC(=O)c1c(C)[nH]c(C(=O)Nc2ccc(NC(C)=O)cc2)c1C do in these assays?
Nrf2 activator: inactive; A549 viability: inactive; ELG1 DNA repair: inactive; Nrf2 block: 8.2µM

What do the screens show for `CCc1nc(SCC(=O)Nc2cc(OC)ccc2OC)c2c(C)c(C)sc2n1`?
Nrf2 activator: inactive; A549 viability: inactive; ELG1 DNA repair: inconclusive; Nrf2 block: 14.6µM

How did CCCc1nc(SCC(=O)N2CCC(C)CC2)c2c(=O)n(C)c(=O)n(C)c2n1 do in these assays?
Nrf2 activator: inactive; A549 viability: inactive; ELG1 DNA repair: inconclusive; Nrf2 block: inactive

How did O=C(Nc1ccccc1C(=O)N/N=C/c1ccco1)c1ccc(Cl)cc1 do in these assays?
Nrf2 activator: inconclusive; A549 viability: inactive; ELG1 DNA repair: inactive; Nrf2 block: inactive

How did Cc1cccc2c1cnn2C(=O)CCC(=O)NCc1ccc(F)cc1 do in these assays?
Nrf2 activator: inactive; A549 viability: inactive; ELG1 DNA repair: inactive; Nrf2 block: inactive

How did Cc1ccc(C2(c3noc(CN(C)Cc4cccnc4)n3)CCCC2)cc1 do in these assays?
Nrf2 activator: inactive; A549 viability: inactive; ELG1 DNA repair: inactive; Nrf2 block: inactive

How did CCC(C)N(C(=O)CSc1nc(-c2cccs2)nc2ccccc12)C1CCS(=O)(=O)C1 (stereo not given) do in these assays?
Nrf2 activator: inactive; A549 viability: inconclusive; Nrf2 block: 8.2µM

What do the screens show for `Cc1cc(Cl)c(S(=O)(=O)N2CCN(c3ccccn3)CC2)cc1OCC(=O)NC1CCCCC1`?
Nrf2 activator: inactive; A549 viability: inactive; ELG1 DNA repair: 21µM; Nrf2 block: inconclusive

What do the screens show for `COc1cc(/C=N/Nc2nc(C)cc(C)n2)ccc1OC(=O)c1ccco1`?
Nrf2 activator: inactive; A549 viability: inactive; ELG1 DNA repair: inactive; Nrf2 block: inactive

How did OCCCNc1nc(-c2ccccc2)nc2c1oc1ccccc12 do in these assays?
Nrf2 activator: inactive; A549 viability: inactive; ELG1 DNA repair: 23.1µM; Nrf2 block: inconclusive

How did CC[C@]12c3[nH]c4ccc(Cl)cc4c3CCN1C(=O)[C@@H](CC(=O)NCC13CC4CC(CC(C4)C1)C3)C[C@@H]2C(=O)N1CCN(C(=O)c2ccco2)CC1 do in these assays?
Nrf2 activator: inactive; A549 viability: inconclusive; ELG1 DNA repair: 21µM; Nrf2 block: inconclusive

What do the screens show for `CCc1ccccc1NC(=O)CNC(=O)CCC(=O)c1cc(C)sc1C`?
Nrf2 activator: inactive

What do the screens show for `N/C(=N\OC(=O)c1ccccc1Cl)c1ccncc1`?
Nrf2 activator: 8.91µM; A549 viability: inactive; ELG1 DNA repair: 23.1µM; Nrf2 block: inconclusive

What do the screens show for `O=C(NCc1cccnc1)c1ccc(NC(=O)c2cccc([N+](=O)[O-])c2)cc1`?
Nrf2 activator: inactive; A549 viability: inactive; ELG1 DNA repair: inactive; Nrf2 block: 4.6µM

What do the screens show for `Cc1[nH]n(-c2ccccc2)c(=O)c1C(=O)c1cccc(F)c1`?
Nrf2 activator: inactive; A549 viability: inactive; ELG1 DNA repair: inactive; Nrf2 block: 23µM

How did COc1ccc(OC)c(CN2C(=O)c3ccccc3C2c2nnnn2-c2ccc3c(c2)OCCO3)c1 (stereo not given) do in these assays?
Nrf2 activator: inactive

What do the screens show for `CCOC(=O)c1cnc(-n2nc(C)cc2C)nc1NC`?
Nrf2 activator: inactive; A549 viability: inactive; ELG1 DNA repair: inactive; Nrf2 block: inactive

How did Cc1cccc(NS(=O)(=O)c2cc(C(=O)OC(C)C(=O)NCc3ccc4c(c3)OCO4)ccc2C)c1 (stereo not given) do in these assays?
Nrf2 activator: inactive; A549 viability: inactive; ELG1 DNA repair: 23µM; Nrf2 block: inconclusive

Results for Cc1ccc(Nc2nnc(-c3ccc(C)c(S(=O)(=O)NCc4nc5ccccc5[nH]4)c3)c3ccccc23)cc1 ?
Nrf2 activator: inactive; A549 viability: inactive; Nrf2 block: inactive

How did CN(C)CCSc1nc2cc(S(=O)(=O)N3CCCCC3)ccc2o1 do in these assays?
Nrf2 activator: inactive; A549 viability: inactive; ELG1 DNA repair: inactive; Nrf2 block: inactive

Results for COc1ccc(-c2cn3cccnc3n2)cc1NC(=O)c1cc(OC)c(OC)c(OC)c1 ?
Nrf2 activator: inactive; A549 viability: inactive; ELG1 DNA repair: 8.2µM; Nrf2 block: inactive

What do the screens show for `CCN(CC)S(=O)(=O)c1cccc(-c2nnc(SCCOc3ccc(Cl)cc3)o2)c1`?
Nrf2 activator: inactive; A549 viability: inactive; ELG1 DNA repair: 21µM; Nrf2 block: inactive
